Compound activity as filed in PubChem.
HT1080NT lethal: kills 2HG-producing HT-1080-NT fibrosarcoma cells. HT-1080-NT fibrosarcoma viability, CellTiter-Glo ATP luminescence, 48 h. Potency, µM (highest dose often 46.1 µM), for the others: top-dose activity, negative = less viability, hits mostly cytotoxic. actives 1.6% (n = 360,000). AID 686970;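 also: NT is the 2HG producing partner of a matched IDH1 knockdown line; 0% = DMSO-treated cells and -100% = media-only wells without cells; nearly all actives have a fitted effect of over 55% in size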
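Toxicity toward the 2HG-producing NT line was scored as %Activity, normalised to DMSO and no-cell wells, from CellTiter-Glo luminescence after 48 hours' treatment.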
HT1080 IDH1KD tx: kills HT-1080 cells with IDH1 knockdown. HT-1080 IDH1 knockdown viability, ATP luminescence, 48 h. Potency, µM (series often up to 46.1 µM), without a hit: top-dose activity, negative = toxicity, usual class: cytotoxic. actives 2% (n = 360,000);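 also: 0% = DMSO wells and -100% = cell-free medium wells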
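CellTiter-Glo luminescence after 48 h compound exposure at 37 degrees C of IDH1-knockdown HT-1080 cells in 5% FBS RPMI. %Activity scaled between DMSO wells and cell-free media wells, with curves fitted and assigned curve classes.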
TDP1 cell noCPT: qHTS for Inhibitors of human tyrosyl-DNA phosphodiesterase 1 (TDP1): qHTS in cells in absence of CPT; DT40 Tdp1-/- hTDP1 cells, no CPT, ATP luminescence, 48 h; Potency, µM (highest dose often 46.2 µM), without a hit: top-dose activity change, negative = growth inhibition, hits mostly inhibitors; actives 15% (n = 420,000); also: nearly all actives have a fitted effect of over 55% in size
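Cells were dispensed at 400 per well, compounds added by pin tool, plates incubated ≥48 hr at 37 °C, then CellTiter-Glo added for 30 min at room temperature before luminescence reading. Line: DT40 Tdp1-/- complemented with hTDP1; camptothecin omitted.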
KB-V1 cytotox: kills drug-selected multidrug resistant KB-V1 cells. KB-V1 MDR cells viability, CellTiter-Glo, 72 h. Potency, µM (highest dose often 46.1 µM), hits mostly cytotoxic. actives 3.4% (n = 400,000). AID 1347076; also: nearly all actives have a fitted effect of over 60% in size
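Cells of the MDR subline KB-V1 are plated, dosed with compound at multiple concentrations, and incubated 72 h at 37 degrees C; CellTiter-Glo is then added and luminescence read after 10 min.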
KB-3-1 cytotox: KB-3-1 parental cell cytotoxicity; actives 1.4% (n = 400,000); AID 1347075; Potency, µM (titrated, usually from 46.1 µM), hits mostly cytotoxic; KB-3-1 viability, CellTiter-Glo ATP luminescence, 72 h; also: nearly all actives have a fitted effect of over 60% in size
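Cytotoxicity measured as CellTiter-Glo luminescence after 72 h at 37 C. Compound titrations were pinned onto drug-naive KB-3-1 parental adenocarcinoma cells grown in DMEM with 10% FBS, and normalized data fitted to concentration-response curves.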
TDP1 cell CPT: growth inhibition of DT40 Tdp1-/-;hTDP1 cells with camptothecin (screen for TDP1 inhibitors) | chicken DT40 Tdp1-/-;hTDP1 cells + 20 nM CPT, ATP luminescence, 48 h | Potency, µM (doses to about 46.2 µM), without a hit: top-dose activity change, negative = growth inhibition, actives largely listed as inhibitors | actives 12% (n = 420,000) | AID 686979; also: nearly all actives have a fitted effect of over 55% in size
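Chicken DT40 Tdp1-/- cells complemented with human TDP1, 400 cells/well, exposed to compounds plus 20 nM camptothecin for at least 48 h at 37 C; viability read as ATP content by CellTiter-Glo luminescence.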
Starred values were filed as active, the others as inactive; i = inactive; ? = inconclusive; · = not tested or not shown. Compounds with a hit are over-represented: about 19% of the library has one in this group of screens. Calls follow the shape of the dose curve; as a rule, active = well fitted curve in the direction sought with a large enough effect; inconclusive = small, poorly fitted or top-dose-only effect, or another doubt; inactive = no such curve, though single readings can be large; an effect the other way counts as inactive or inconclusive. Unless noted, % is scaled to controls: 0 for no effect and ±100 for the full control effect; potency is read from the fitted curve at half-maximal effect.

SMILES | HT1080NT lethal | HT1080 IDH1KD tx | TDP1 cell noCPT | KB-V1 cytotox | KB-3-1 cytotox | TDP1 cell CPT
COC(=O)c1ccccc1NC(=O)c1noc2c1CC(C(C)(C)C)CC2 (centres undefined) | 2.8% | 1.5% | 20.6µM* | i | i | ?
CC(=O)c1cccc(Nc2nc(-c3sc(C)nc3C)cs2)c1 | -15.1% | ? | ? | ? | i | ?
Cc1ccc(NC(=O)COc2ccc3oc4c(c3c2)CCCC4)nc1 | 3.4% | 7.1% | 8.2µM* | i | i | ?
CC(C)C(=O)Nc1ccc(N2CCOCC2)c(S(=O)(=O)Nc2ccccc2Cl)c1 | 2.5% | -1.9% | 13µM* | i | ? | ?
O=S1(=O)NC2c3ccccc3CC2O1 (centres undefined) | -2.6% | -0.1% | ? | i | i | 11.6µM*
Nc1nc(NCc2cccc(Cl)c2)c2[nH]cnc2n1 | · | · | ? | i | i | ?
Cc1ccc(CSCC(=O)N2CCN(c3ccccc3)CC2)cc1 | 0.0% | 13.3% | ? | i | i | ?
CCOC(=O)c1c(-c2ccc(OC)cc2)csc1NC(=O)CCN1C(=O)c2ccccc2C1=O | 9.4% | 9.8% | ? | i | i | 16.4µM*
O=Cc1cnc2ccccc2c1-c1ccccc1 | -14.4% | 2.0% | 23.1µM* | i | i | ?
COc1ccc(CCC2=NCCN2C(CC(C)C)c2nc3ccccc3[nH]2)cc1 (centres undefined) | ? | ? | 16.4µM* | i | i | 20.6µM*
COc1cc(-c2cc3nc(NCCN(C)C)ccn3n2)cc(OC)c1OC | -2.7% | -4.0% | -20.6% | i | i | -18.8%
Cc1cccc(NC(=S)N(CCCN2CCOCC2)C(C)c2cc3ccccc3o2)c1C (centres undefined) | -1.2% | -5.5% | -22.1% | i | i | -17.7%
CN(CCN1CCOCC1)C(=O)c1cc(COc2ccc(F)cc2Cl)on1 | 3.4% | 5.5% | -21.8% | i | i | -15.3%
CC(=O)Nc1cccc(Oc2cc(C#N)c(C#N)cc2N2CCCCCC2)c1 | ? | ? | ? | 23.1µM* | ? | ?
Cc1ccc(C)c(C(O)c2ncc(-c3ccc4ccccc4c3)[nH]2)c1 (centres undefined) | -0.6% | 0.0% | ? | i | i | 18.4µM*
CC(C)(C)OC(=O)Nc1ccccc1-n1nnnc1C(C(=O)c1ccccc1)N1CCN(c2ccccn2)CC1 (centres undefined) | 4.1% | -1.4% | ? | i | i | ?
O=C(NNc1cc(Cl)ccc1Cl)C1CCC1 | -16.4% | -15.6% | ? | i | i | ?
Cc1cc(O)c(C(C)C)cc1NC(=S)Nc1cc(C(C)C)c(O)cc1C | 1.3% | -15.9% | ? | ? | ? | ?
O=C(Nc1c2c(nn1-c1cccc(Cl)c1)CS(=O)(=O)C2)c1ccc2c(c1)OCO2 | -3.7% | 0.0% | -5.8% | i | i | 1.8%
CCOC(=O)c1cc(C#N)c(SC)nc1-c1ccccc1 | -6.2% | -3.2% | ? | ? | i | ?
Cc1cccc(N2CCN(C(=O)COc3ccc4ccc(=O)oc4c3)CC2)c1C | -21.7% | 2.8% | ? | i | i | ?
O=C(c1ccncc1)N1CCC2(CC1)CN(Cc1cc(C(F)(F)F)cc(C(F)(F)F)c1)C2 | · | · | -7.3% | · | · | ?
CC(=O)Oc1c(Cl)cc(N(C(C)=O)S(=O)(=O)c2ccccc2)c2ccccc12 | ? | ? | 4.61µM* | ? | ? | 10.3µM*
Cc1noc(C)c1Cn1c(C)c(C(=O)NCc2ccc3c(c2)OCCO3)sc1=O | 8.9% | 5.0% | 16.4µM* | ? | ? | 8.2µM*
CC(C)c1ccc(NC(=O)c2cnc3sc(N4CCCC4)nn3c2=O)cc1 | · | · | 2.06µM* | · | · | 2.91µM*
SMILES | HT1080NT lethal | HT1080 IDH1KD tx | TDP1 cell noCPT | KB-V1 cytotox | KB-3-1 cytotox | TDP1 cell CPT
O=C(NC1CCCCC1)C1CCN(S(=O)(=O)c2cccc3nonc23)CC1 | 8.0% | -1.4% | 10.4% | i | i | -1.4%
CC1CC(C)(C)OC(C[N+]2(C)CCCCC2)O1 (centres undefined) | 10.3% | 14.7% | -25.9% | ? | i | 3.4%
CC1=C(C(=O)N(C)C)CC(CC(=O)NC2CCCCC2)C(=O)N1CCC1=CCCCC1 (centres undefined) | 0.3% | 1.8% | ? | ? | i | -4.6%
O=C(CSCc1nc2ccccc2[nH]1)N1CCN(c2cccc(Cl)c2)CC1 | -2.0% | -11.3% | ? | 20.6µM* | ? | 23.1µM*
CC1=C(C(=O)N2CCCCC2)C(c2cccc(Cl)c2)n2c(nc3ccccc32)N1 (centres undefined) | · | · | ? | i | i | 16.4µM*
Cc1ccccc1C(=O)O[C@H]1[C@H](Cc2ccccc2)NS(=O)(=O)[C@H]2CC3C=C[C@]12O3 | 0.5% | -6.5% | 20µM* | ? | i | ?
N#Cc1ccc(CN2CC3(CCN(C(=O)c4ccncc4)CC3)C2)cc1 | · | · | -13.7% | · | · | 9.1%
O=C1c2[nH]nc(-c3ccccc3O)c2C(c2ccc(Cl)cc2)N1Cc1ccco1 (centres undefined) | · | · | ? | i | ? | 16.4µM*
COc1ccc(Cc2c(-c3cccc(Br)c3)nc3ccc(Cl)cn23)c(C)c1 | -6.8% | 1.3% | ? | i | i | 0.3%
COc1cc(-c2cc(=O)c3c(O)c(OC)c(OC)cc3o2)cc(OC)c1O | ? | ? | ? | i | i | 16.4µM*
O=C1CCCc2nc(N3CCc4ccccc43)ncc21 | -0.7% | 7.8% | -25.7% | i | i | -28.3%
Cc1ccc(-c2noc(-c3ccc(N4CCOCC4)c([N+](=O)[O-])c3)n2)cc1 | · | · | 20.6µM* | i | i | -14.4%
O=C(O)CSCc1nc2ccccc2[nH]1 | 0.5% | -0.7% | -2.6% | i | i | 6.7%
CC1CCN(CCCOc2ccc(OCc3ccccc3)cc2)CC1 | ? | ? | ? | i | i | ?
